In all, about 5,500 compounds went through this assay and about 2,000 (36%) were called active. Another 18% or so got no clear call; they are omitted. Rule as the data show it: active = normalized growth mostly below about 0.91 (no sharp cut-off); inconclusive = no clear call, values can overlap the other calls; inactive = mostly above about 0.92. The list shows a part of the results.
Experiment: chemical genetic growth profiling, strain panel (AID 1159580);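 also: tested at 20 µM; growth read once vehicle control cultures reached saturation at 30 °C; 1 = growth at the plate median or of vehicle wells; lower values mean less growth of the strain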
Details: growth OD

Measured: normalized growth

CC(=O)OCC[C@H](C)CCC=C(C)C
inactive: S. cerevisiae deletion strains, locus YJR043C, strain POL32, hits give low values 1.01 | S. cerevisiae deletion strains, locus YJR066W, strain TOR1, hits give low values 0.979 | S. cerevisiae deletion strains, locus YKL009W, strain mrt4, hits give low values 1.01 | S. cerevisiae deletion strains, locus YKL068W, hits give low values 1.03 | S. cerevisiae deletion strains, locus YKL085W, strain MDH1 (second series), hits give low values 1.01 | S. cerevisiae deletion strains, locus YKL085W, strain MDH1, hits give low values 1.01 | S. cerevisiae deletion strains, locus YKL160W, strain elf1, hits give low values 0.978 | S. cerevisiae deletion strains, locus YKL190W, strain CNB1, hits give low values 1.01 | S. cerevisiae deletion strains, locus YKR001C, strain vps1, hits give low values 1.03 | S. cerevisiae deletion strains, locus YKR026C, strain gcn3, hits give low values 0.994 | S. cerevisiae deletion strains, locus YKR091W, strain srl3, hits give low values 0.986 | S. cerevisiae deletion strains, locus YLL001W, strain dnm1, hits give low values 1.03 | S. cerevisiae deletion strains, locus YLL026W, hits give low values 1.03 | S. cerevisiae deletion strains, locus YLL041C, strain sdh2, hits give low values 1.02 | S. cerevisiae deletion strains, locus YLR027C, strain aat2, hits give low values 1.02 | S. cerevisiae deletion strains, locus YLR039C, strain RIC1, hits give low values 1.08 | S. cerevisiae deletion strains, locus YLR058C, strain SHM2, hits give low values 1.02 | S. cerevisiae deletion strains, locus YLR102C, strain apc9, hits give low values 1.02 | S. cerevisiae deletion strains, locus YLR113W, strain HOG1, hits give low values 1.05 | S. cerevisiae deletion strains, locus YLR221C, strain rsa3, hits give low values 1.04 | S. cerevisiae deletion strains, locus YLR258W, strain gsy2, hits give low values 1.03 | S. cerevisiae deletion strains, locus YLR262C, strain YPT6 (second series), hits give low values 0.991 | S. cerevisiae deletion strains, locus YLR262C, strain YPT6, hits give low values 1.09 | S. cerevisiae deletion strains, locus YLR268W, strain sec22, hits give low values 1.03 | S. cerevisiae deletion strains, locus YLR320W, strain mms22, hits give low values 1 | S. cerevisiae deletion strains, locus YLR330W, strain CHS5, hits give low values 1 | S. cerevisiae deletion strains, locus YLR342W, strain FKS1 (second series), hits give low values 1.01 | S. cerevisiae deletion strains, locus YLR342W, strain FKS1, hits give low values 0.975 | S. cerevisiae deletion strains, locus YLR357W, strain rsc2, hits give low values 0.981 | S. cerevisiae deletion strains, locus YLR370C, strain arc18, hits give low values 0.996 | S. cerevisiae deletion strains, locus YLR371W, strain rom2, hits give low values 1.02 | S. cerevisiae deletion strains, locus YLR384C, strain iki3, hits give low values 0.971 | S. cerevisiae deletion strains, locus YLR418C, strain cdc73, hits give low values 1.02 | S. cerevisiae deletion strains, locus YML016C, strain PPZ1, hits give low values 1.02 | S. cerevisiae deletion strains, locus YML032C, strain rad52, hits give low values 1.03 | S. cerevisiae deletion strains, locus YML120C, strain ndi1, hits give low values 0.988 | S. cerevisiae deletion strains, locus YML124C, strain tub3, hits give low values 1.02 | S. cerevisiae deletion strains, locus YMR058W, strain fet3, hits give low values 0.989 | S. cerevisiae deletion strains, locus YMR078C, strain ctf18, hits give low values 1.04 | S. cerevisiae deletion strains, locus YMR125W, strain sto1, hits give low values 0.985 | S. cerevisiae deletion strains, locus YMR129W, hits give low values 0.985 | S. cerevisiae deletion strains, locus YMR205C, strain PFK2, hits give low values 1.01 | S. cerevisiae deletion strains, locus YMR223W, strain ubp8, hits give low values 1.04 | S. cerevisiae deletion strains, locus YMR231W, strain pep5, hits give low values 0.983 | S. cerevisiae deletion strains, locus YMR307W, strain GAS1, hits give low values 1.05 | S. cerevisiae deletion strains, locus YNL067W, strain RPL9B, hits give low values 1.02 | S. cerevisiae deletion strains, locus YNL071W, strain lat1, hits give low values 0.989 | S. cerevisiae deletion strains, locus YNL153C, strain GIM3, hits give low values 1.01 | S. cerevisiae deletion strains, locus YNL183C, strain NPR1, hits give low values 0.991 | S. cerevisiae deletion strains, locus YNL209W, strain ssb2, hits give low values 0.979 | S. cerevisiae deletion strains, locus YNL233W, strain BNI4, hits give low values 1.01 | S. cerevisiae deletion strains, locus YNL248C, strain rpa49, hits give low values 0.984 | S. cerevisiae deletion strains, locus YNL250W, strain rad50, hits give low values 1.03 | S. cerevisiae deletion strains, locus YNL271C, strain bni1, hits give low values 1.02 | S. cerevisiae deletion strains, locus YNL298W, strain CLA4, hits give low values 1.05 | S. cerevisiae deletion strains, locus YNL307C, strain MCK1, hits give low values 1.04 | S. cerevisiae deletion strains, locus YNL322C, strain KRE1 (second series), hits give low values 0.974 | S. cerevisiae deletion strains, locus YNL322C, strain KRE1, hits give low values 1.01 | S. cerevisiae deletion strains, locus YNR049C, strain mso1, hits give low values 0.996 | S. cerevisiae deletion strains, locus YNR052C, strain pop2, hits give low values 1.01 | S. cerevisiae deletion strains, locus YOL012C, strain htz1 1.25 | S. cerevisiae deletion strains, locus YOL147C, strain pex11, hits give low values 1.03 | S. cerevisiae deletion strains, locus YOR001W, strain rrp6, hits give low values 1.02 | S. cerevisiae deletion strains, locus YOR061W, strain CKA2, hits give low values 1.01 | S. cerevisiae deletion strains, locus YOR069W, strain VPS5, hits give low values 1 | S. cerevisiae deletion strains, locus YOR070C, strain gyp1, hits give low values 0.994 | S. cerevisiae deletion strains, locus YOR080W, strain dia2, hits give low values 0.968 | S. cerevisiae deletion strains, locus YOR083W, strain WHI5, hits give low values 0.972 | S. cerevisiae deletion strains, locus YOR106W, strain vam3, hits give low values 0.971 | S. cerevisiae deletion strains, locus YOR136W, strain idh2, hits give low values 1.02 | S. cerevisiae deletion strains, locus YOR144C, strain elg1, hits give low values 1.03 | S. cerevisiae deletion strains, locus YOR184W, strain ser1, hits give low values 1.02 | S. cerevisiae deletion strains, locus YOR231W, strain MKK1, hits give low values 1.06 | S. cerevisiae deletion strains, locus YOR265W, strain rbl2, hits give low values 0.995 | S. cerevisiae deletion strains, locus YOR270C, strain vph1, hits give low values 1.03 | S. cerevisiae deletion strains, locus YOR290C, strain snf2, hits give low values 0.997 | S. cerevisiae deletion strains, locus YOR316C, strain cot1, hits give low values 1.02 | S. cerevisiae deletion strains, locus YPL051W, strain arl3, hits give low values 0.99 | S. cerevisiae deletion strains, locus YPL078C, strain atp4, hits give low values 0.967 | S. cerevisiae deletion strains, locus YPL106C, strain sse1, hits give low values 0.949 | S. cerevisiae deletion strains, locus YPL240C, strain hsp82, hits give low values 0.99 | S. cerevisiae deletion strains, locus YPL256C, strain CLN2, hits give low values 0.997 | S. cerevisiae deletion strains, locus YPR119W, strain clb2, hits give low values 1.02 | S. cerevisiae deletion strains, locus YPR141C, strain kar3, hits give low values 1.03 | S. cerevisiae deletion strains, locus YPR163C, strain tif3, hits give low values 1.02 | S. cerevisiae deletion strains, locus YPR167C, strain met16, hits give low values 1.02 | S. cerevisiae deletion strains, strain wtn01, hits give low values 1.02 | S. cerevisiae strains, strain wild type, hits give low values 1
